{"source": "the antibiotic and cytotoxicity screens of Wong et al. (2023)", "note": "Among all 39,000 compounds or so, about 3,300 (8.5%) were called active. The sample holds actives, similar compounds and a random draw of the others, so the mix is not that of the screen."}
{"test_system": "HepG2", "experiment": "cytotoxicity call (relative viability < 0.9)", "details": "10 µM"}
{"compound": "C=CCOC(=O)[C@@H]1[C@H]2C(=O)O[C@H](c3ccccc3)[C@H](c3ccccc3)N2[C@H](c2ccc(OCCOC(=O)[C@H]3C[C@H]4C(=O)N[C@@H](CC(C)C)C(=O)N4[C@H]3c3ccc(O)cc3)cc2)[C@@]12C(=O)Nc1ccc(I)cc12", "cytotoxicity call": "inactive"}
{"compound": "O=C(C1=C[C@H](c2csc3ccccc23)C[C@H](OCc2ccc(CO)cc2)O1)N1CCN(Cc2ccccc2)CC1", "cytotoxicity call": "inactive"}
{"compound": "CCCCC(CC)CN1CN(CC(CC)CCCC)CC(C)(N)C1", "note": "(stereo not given)", "cytotoxicity call": "active"}
{"compound": "C[C@@H]1CN([C@@H](C)CO)C(=O)Cc2cc(NC(=O)Nc3ccc4c(c3)OCO4)ccc2O[C@@H]1CN(C)Cc1ccc(Cl)c(Cl)c1", "cytotoxicity call": "inactive"}
{"compound": "COc1ccc([Si](C)(C)[C@H]2[C@H](CC(=O)N3Cc4ccccc4C[C@H]3CO)O[C@@]3(C(=O)N(Cc4cccc(N5CCOC5=O)c4)c4ccccc43)[C@@H]2C)cc1", "cytotoxicity call": "inactive"}
{"compound": "O=C(N/N=C/[C@H](O)[C@H](O)[C@@H](O)[C@@H](O)CO)c1ccccc1O", "cytotoxicity call": "active"}
{"compound": "C[C@@H]1CN([C@H](C)CO)C(=O)Cc2cc(NC(=O)C3CCCCC3)ccc2O[C@@H]1CN(C)Cc1ccc(C(F)(F)F)cc1", "cytotoxicity call": "active"}
{"compound": "Cc1ccc(S(=O)(=O)Nc2ccc3c(c2)C(=O)N([C@@H](C)CO)C[C@@H](C)[C@@H](CN(C)CC2CCCCC2)OCCCC[C@@H](C)O3)cc1", "cytotoxicity call": "active"}
{"compound": "CN1N=C(C(N)=O)CCC1=O", "cytotoxicity call": "inactive"}
{"compound": "C[C@@H]1CN([C@@H](C)CO)C(=O)c2cc(NC(=O)Nc3ccc(C(F)(F)F)cc3)ccc2O[C@H]1CN(C)S(=O)(=O)c1ccc(F)cc1", "cytotoxicity call": "inactive"}
{"compound": "C[C@H](CO)N1C[C@H](C)[C@H](CN(C)Cc2ccc(Cl)c(Cl)c2)Oc2ccc(NC(=O)Nc3ccccc3)cc2C1=O", "cytotoxicity call": "inactive"}
{"compound": "Clc1ccc(COC(Cn2ccnc2)c2ccc(Cl)cc2Cl)c(Cl)c1.O=[N+]([O-])O", "note": "(stereo not given)", "cytotoxicity call": "inactive"}
{"compound": "C[C@@H]1CN([C@H](C)CO)C(=O)c2cc(NC(=O)NC3CCCCC3)ccc2O[C@@H]1CN(C)Cc1ccc(C(=O)Nc2ccccc2N)cc1", "cytotoxicity call": "inactive"}
{"compound": "C[C@H](N)C(=O)N[C@@]1(C(=O)O)C[C@@H](Sc2nnc[nH]2)[C@H]2[C@H](C(=O)O)[C@H]21", "cytotoxicity call": "inactive"}
{"compound": "CCCCOc1ccc(CC(=O)NO)cc1", "cytotoxicity call": "active"}
{"compound": "C[N+](C)(C)CCCCNC(=O)[C@H]1C[C@H]2C(=O)N[C@@H](CCCC[N+](C)(C)C)C(=O)N2[C@H]1c1ccc(O)cc1", "cytotoxicity call": "inactive"}
{"compound": "C[C@@H]1CN([C@@H](C)CO)C(=O)c2cc(NS(=O)(=O)c3ccccc3)ccc2O[C@@H](C)CCCCO[C@H]1CN(C)C(=O)Nc1cccc2ccccc12", "cytotoxicity call": "active"}
{"compound": "C[C@H](CO)N1C[C@H](C)[C@H](CN(C)C(=O)Nc2ccc(F)cc2)Oc2ccc(NC(=O)CCCCCC(=O)Nc3ccccc3N)cc2CC1=O", "cytotoxicity call": "inactive"}
{"compound": "C[C@@H]1CCCCO[C@H](CN(C)C(=O)Nc2ccc(C(F)(F)F)cc2)[C@@H](C)CN([C@H](C)CO)C(=O)c2cc(NC(=O)c3ccncc3)ccc2O1", "cytotoxicity call": "inactive"}
{"compound": "c1ccc(CNC2CCCCC2)nc1", "cytotoxicity call": "inactive"}
{"compound": "C[C@@H]1CN([C@H](C)CO)C(=O)c2cccc(NC(=O)c3ccncc3)c2O[C@@H]1CN(C)S(=O)(=O)c1cccs1", "cytotoxicity call": "active"}
{"compound": "Cc1ccc(S(=O)(=O)N(C)C[C@H]2OCCCC[C@H](C)Oc3ccc(NC(=O)CCC(F)(F)F)cc3C(=O)N([C@H](C)CO)C[C@@H]2C)cc1", "cytotoxicity call": "inactive"}
{"compound": "C[C@@H]1CCCCO[C@H](CN(C)Cc2ccc(C(F)(F)F)cc2)[C@H](C)CN([C@@H](C)CO)C(=O)c2cc(NC(=O)NC3CCCCC3)ccc2O1", "cytotoxicity call": "active"}
{"compound": "C=C[C@](C)(O)CCC=C(C)C", "cytotoxicity call": "inactive"}
{"compound": "C[C@@H]1CN([C@H](C)CO)C(=O)Cc2cc(NC(=O)Cc3cn(C)c4ccccc34)ccc2O[C@H]1CN(C)Cc1ccc(-c2ccccc2)cc1", "cytotoxicity call": "active"}
{"compound": "C[C@H]1CC=CC[C@H](c2ccc3c(c2)OCO3)NC(=O)[C@@H](Cc2ccccc2)N(C)C(=O)c2ccccc2O1", "cytotoxicity call": "inactive"}
{"compound": "C[C@@H]1CCCCO[C@H](CN(C)S(=O)(=O)c2ccccc2)[C@@H](C)CN([C@@H](C)CO)C(=O)c2cc(NC(=O)c3ccccc3)ccc2O1", "cytotoxicity call": "inactive"}
{"compound": "Cc1ccc(S(=O)(=O)N(C)C[C@H]2OCCCC[C@H](C)Oc3ccc(NC(=O)Cc4ccccc4)cc3C(=O)N([C@@H](C)CO)C[C@H]2C)cc1", "cytotoxicity call": "inactive"}
{"compound": "CNC(=O)C[C@H]1CC[C@@H]2[C@H](COC[C@H](O)CN2C(=O)Nc2cccc(OC)c2)O1", "cytotoxicity call": "inactive"}
{"compound": "O=C(N/N=C/[C@H](O)[C@@H](O)[C@@H](O)[C@H](O)C(=O)O)c1ccccn1", "cytotoxicity call": "inactive"}
{"compound": "COc1ccc([C@H]([C@@H](O)Cc2ccccc2)N(C[C@H](/C=C/c2ccccc2)CC(=O)N(C)C)[C@@H](Cc2ccccc2)C(OC)OC)cc1", "cytotoxicity call": "active"}
{"compound": "C[C@@H]1CCCCO[C@@H](CN(C)C(=O)Nc2cccc3ccccc23)[C@H](C)CN([C@@H](C)CO)C(=O)c2cc(NC(=O)Nc3ccc(F)cc3)ccc2O1", "cytotoxicity call": "inactive"}
{"compound": "Cc1noc(C)c1NC(=O)Nc1ccc2c(c1)C(=O)N([C@H](C)CO)C[C@H](C)[C@H](CN(C)S(=O)(=O)c1cn(C)cn1)O2", "cytotoxicity call": "inactive"}
{"compound": "CN1C(=O)[C@@H]2CN(c3ncccn3)C[C@@H]2C12CCN(S(C)(=O)=O)CC2", "cytotoxicity call": "inactive"}
{"compound": "C[C@@H]1CCCCO[C@H](CN(C)C(=O)Nc2ccccc2)[C@H](C)CN([C@H](C)CO)C(=O)c2cc(NC(=O)c3ccncc3)ccc2O1", "cytotoxicity call": "inactive"}
{"compound": "C[C@@H]1CCCCO[C@H](CN(C)Cc2ccc(C(F)(F)F)cc2)[C@@H](C)CN([C@H](C)CO)C(=O)c2cc(NC(=O)NC3CCCCC3)ccc2O1", "cytotoxicity call": "active"}
{"compound": "C[C@H](CO)N1C[C@H](C)[C@H](CN(C)Cc2ccc(C(F)(F)F)cc2)Oc2c(NC(=O)Nc3ccc(C(F)(F)F)cc3)cccc2C1=O", "cytotoxicity call": "inactive"}
{"compound": "CCC1(O)C(=O)OCc2c1cc1n(c2=O)Cc2cc3c(CN(C)C)c(O)ccc3nc2-1.Cl", "note": "(stereo not given)", "cytotoxicity call": "active"}
{"compound": "C[C@@H]1CN([C@H](C)CO)C(=O)c2cc(NC(=O)Nc3ccc(F)cc3)ccc2O[C@@H](C)CCCCO[C@@H]1CN(C)Cc1ccc2c(c1)OCO2", "cytotoxicity call": "inactive"}
{"compound": "C[C@@H]1CCCCO[C@@H](CN(C)C(=O)CCCN(C)C)[C@H](C)CN([C@@H](C)CO)C(=O)c2cc(N(C)C)ccc2O1", "cytotoxicity call": "inactive"}
{"compound": "COc1ccc(S(=O)(=O)Nc2cccc3c2O[C@H](CN(C)Cc2ccc(-c4ccccc4)cc2)[C@@H](C)CN([C@H](C)CO)C3=O)cc1", "cytotoxicity call": "active"}
{"compound": "COc1ccc(CN(C)C[C@H]2Oc3ccc(NC(=O)Cn4cnnn4)cc3CC(=O)N([C@H](C)CO)C[C@@H]2C)cc1", "cytotoxicity call": "inactive"}
{"compound": "N[C@H]1CCCC[C@@H]1OCc1ccccc1", "cytotoxicity call": "inactive"}
{"compound": "COc1ccc(S(=O)(=O)Nc2ccc3c(c2)C(=O)N([C@@H](C)CO)C[C@H](C)[C@H](CN(C)C(=O)Nc2ccc(C(F)(F)F)cc2)OCCCC[C@H](C)O3)cc1", "cytotoxicity call": "inactive"}
{"compound": "C[C@H]1CN([C@@H](C)CO)C(=O)c2cc(NC(=O)Nc3cccc4ccccc34)ccc2O[C@@H]1CN(C)Cc1ccc2c(c1)OCO2", "cytotoxicity call": "inactive"}
{"compound": "C[C@@H]1CCCCO[C@@H](CN(C)C(=O)c2ccccc2)[C@H](C)CN([C@@H](C)CO)C(=O)c2cc(NC(=O)Nc3ccccc3)ccc2O1", "cytotoxicity call": "inactive"}
{"compound": "Cc1cc(C(=O)O)sc1[C@@H](N)C(=O)O", "cytotoxicity call": "inactive"}
{"compound": "C=CC(=O)NCCN1CCCCC1", "cytotoxicity call": "inactive"}
{"compound": "O=C1c2ccccc2C(=O)C1c1ccc(Cl)cc1", "cytotoxicity call": "inactive"}
{"compound": "CC(C)NC(=O)Nc1ccc2c(c1)CC(=O)N([C@@H](C)CO)C[C@@H](C)[C@H](CN(C)Cc1ccc(Oc3ccccc3)cc1)O2", "cytotoxicity call": "inactive"}
{"compound": "COCC(=O)N(C)C[C@@H]1Oc2cc(C#C[C@H](C)O)ccc2S(=O)(=O)N([C@@H](C)CO)C[C@@H]1C", "cytotoxicity call": "inactive"}
{"compound": "COc1ccc(CN(C)C[C@@H]2OCCCC[C@H](C)Oc3ccc(NS(=O)(=O)c4ccc(F)cc4)cc3C(=O)N([C@H](C)CO)C[C@@H]2C)cc1", "cytotoxicity call": "active"}
{"compound": "C[C@@H]1CN([C@@H](C)CO)C(=O)c2cc(NC(=O)Nc3cccc4ccccc34)ccc2O[C@H]1CN(C)Cc1ccc(C(F)(F)F)cc1", "cytotoxicity call": "active"}
{"compound": "c1cc[n+](C[n+]2ccccc2)cc1", "cytotoxicity call": "inactive"}
{"compound": "C[C@H]1CC/C=C\\[C@H]2O[C@@]34C=CCN(Cn5nnc6ccccc65)C(=O)[C@H]3N(CCCCCCO)C(=O)[C@@H]4[C@@H]2C(=O)O1", "cytotoxicity call": "inactive"}
{"compound": "Cc1ccc(S(=O)(=O)Nc2ccc3c(c2)C(=O)N([C@@H](C)CO)C[C@H](C)[C@@H](CN(C)S(=O)(=O)c2ccc(F)cc2)O3)cc1", "cytotoxicity call": "inactive"}
{"compound": "O=C(O)c1ccnc(C(=O)O)c1", "cytotoxicity call": "inactive"}
{"compound": "C[C@@H]1CN([C@@H](C)CO)C(=O)CCCn2cc(nn2)CO[C@H]1CN(C)C(=O)Nc1ccc(N2CCCCC2)cc1", "cytotoxicity call": "inactive"}
{"compound": "C[C@H]1CN([C@@H](C)CO)C(=O)c2cccc(NC(=O)c3ccc(-c4nccs4)cc3)c2O[C@H]1CN(C)C(=O)Nc1cccc2ccccc12", "cytotoxicity call": "inactive"}
{"compound": "O=C(C[C@@H]1C[C@H]2c3cc(NC(=O)c4cccnc4)ccc3O[C@H]2[C@@H](CO)O1)NCc1cc(F)ccc1F", "cytotoxicity call": "inactive"}
{"compound": "Nc1cnn([C@H]2O[C@@H](COC(=O)c3ccccc3)[C@@H](O)[C@@H]2O)c(=O)n1", "cytotoxicity call": "inactive"}
{"compound": "C[C@H]1CCCCO[C@@H](CN(C)S(=O)(=O)c2ccccc2)[C@@H](C)CN([C@@H](C)CO)C(=O)c2cc(NC(=O)Nc3ccccc3)ccc2O1", "cytotoxicity call": "inactive"}
{"compound": "C[C@@H]1CN([C@H](C)CO)C(=O)c2cccc(NS(=O)(=O)c3ccccc3)c2O[C@H]1CN(C)Cc1ccc(-c2ccccc2)cc1", "cytotoxicity call": "inactive"}
{"compound": "C[C@H](CO)N1C[C@H](C)[C@H](CN(C)S(C)(=O)=O)Oc2ccc(NC(=O)Cn3cnnn3)cc2CC1=O", "cytotoxicity call": "inactive"}
{"compound": "C[C@@H]1CN([C@@H](C)CO)C(=O)c2cc(NC(=O)Nc3ccc(C(F)(F)F)cc3)ccc2O[C@@H]1CN(C)C(=O)Nc1ccccc1", "cytotoxicity call": "inactive"}
{"compound": "O=C(NCC(F)(F)F)[C@@H]1c2ccccc2C(=O)N(Cc2cc(C(F)(F)F)cc(C(F)(F)F)c2)[C@H]1c1ccc(CO)cc1", "cytotoxicity call": "inactive"}
{"compound": "C[C@@H]1CN([C@H](C)CO)C(=O)c2cc(NS(=O)(=O)c3cn(C)cn3)ccc2O[C@@H](C)CCCCO[C@H]1CN(C)S(=O)(=O)c1ccc(F)cc1", "cytotoxicity call": "inactive"}
{"compound": "C[C@@H]1CCCCO[C@@H](CN(C)Cc2ccc3c(c2)OCO3)[C@H](C)CN([C@@H](C)CO)C(=O)c2cc(NS(=O)(=O)c3ccc(F)cc3)ccc2O1", "cytotoxicity call": "inactive"}
{"compound": "C[C@@H]1CCCCO[C@@H](CN(C)S(=O)(=O)c2ccc(F)cc2)[C@@H](C)CN([C@@H](C)CO)C(=O)c2cc(NC(=O)Cc3ccccc3)ccc2O1", "cytotoxicity call": "active"}
{"compound": "COC(=O)[C@@H](Cc1ccccc1)N[C@H](/C=C/C1CC1)[C@@H](O)CCn1cc(-c2ccc(C(=O)NO)s2)nn1", "cytotoxicity call": "active"}
